Bioassay records (PubChem BioAssay)
Hits are enriched below; roughly 2.1% of the tested compounds scored in any of these assays.
Abeta rescue: A-beta toxicity reversal in yeast; yeast expressing A-beta42, growth rescue, OD600, 48 h; response scale: 0% DMSO, 100% iron-clioquinol control; Potency, µM (top dose mostly 46.1 µM), actives largely listed as activators; 410,000 compounds, 0.063% hits; AID 1347071; note: nearly all actives have a fitted effect of over 55% in size
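Yeast A-beta toxicity model in growth medium with pinned compounds, 48 h at 30 C; growth read as absorbance at 600 nm. Normalized to FeCl3/clioquinol equimolar mix (positive) and DMSO (negative).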
aSyn yeast inh: rescues yeast growth from alpha-synuclein toxicity; Potency, µM (doses to about 46.1 µM), most hits filed as activators; Yeast expressing alpha-synuclein, growth rescue, BacTiter-Glo, 24 h; AID 652106; 370,000 compounds, 0.14% hits; note: nearly all actives have a fitted effect of over 65% in size
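Readout is rescue of growth in alpha-synuclein-expressing yeast, so inhibitors of toxicity appear as activators. Growth after 24 hr at 30 deg C in galactose medium is quantified by luminescence.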
TDP43 rescue: TDP-43 toxicity inhibition in yeast; TDP-43 expressing yeast growth rescue, BacTiter-Glo, 24 h; Potency, µM (doses to about 46.1 µM), usual class: activators; 410,000 compounds, 1.8% hits; note: nearly all actives have a fitted effect of over 50% in size
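Yeast expressing TDP-43 (pregrown in raffinose, seeded at OD600=0.02 in galactose medium) exposed to compounds 24 hr at 30 deg C. Growth read by BacTiter-Glo luminescence; rescue of toxicity appears as increased signal.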
FUS yeast rescue: suppressors of FUS proteinopathy in yeast; S. cerevisiae FUS-expressing, growth rescue, OD600, 24 h; Potency, µM (highest dose often 76.6 µM), actives largely listed as activators; 390,000 compounds, 0.24% hits; AID 1347120; note: nearly all actives have a fitted effect of over 55% in size
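Yeast expressing FUS under galactose induction, OD 0.005 in 2% galactose medium; compounds in a dilution series, 24 h at 30C. Growth rescue by absorbance at 600 nm; CP55940 positive control, DMSO negative.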
Large screens that a line does not name were inactive. Calls come from the whole dose curve; as a rule, active = well fitted curve in the direction sought with a large enough effect; inconclusive = small, poorly fitted or top-dose-only effect, or another doubt; inactive = no such curve, though single readings can be large; an effect the other way counts as inactive or inconclusive.

COc1cccc(NC(=O)C2CCCN2C(=O)NC2CCC(C)CC2)c1 (stereo not drawn)	none (no result: Abeta rescue, aSyn yeast inh, TDP43 rescue)
C=C1CCN(c2ccc(C(=O)O)cc2[N+](=O)[O-])CC1	TDP43 rescue inconclusive
COc1ccc(-c2coc3c(C(=O)NC4CCCCC4)cccc23)c(C)c1	none
CCc1ccccc1OCC(=O)Nc1nc(-c2cccnc2)cs1	Abeta rescue inconclusive, aSyn yeast inh inconclusive, TDP43 rescue 6.31µM
C#CCOCCOCCOCCNc1nc(N2CCN(C(=O)CCCCCCCCCCNC(=O)[C@H]([C@@H](C)CC)n3cc(CCCCCN)nn3)CC2)nc(N2CCN(C(=O)CCCCCCCCCCNC(=O)[C@H](CCCCN)n3cc(CCCC(=O)O)nn3)CC2)n1	FUS yeast rescue inconclusive
Cc1ccc(C(=O)NC2CCCCN(Cc3cccc(F)c3)C2=O)cc1 (stereo not drawn)	none (no result: Abeta rescue, aSyn yeast inh, TDP43 rescue)
CCOc1ccc(CNC(=O)c2cnc3sc(N4CCOCC4)nn3c2=O)cc1OC	none (no result: aSyn yeast inh)
COc1ccc(NC(=O)c2cc(-c3cc(Cl)ccc3C)n[nH]2)cc1OC	TDP43 rescue 20µM
CC1(Cc2ccc(F)cc2)C(=O)Nc2c(Cl)cccc21 (stereo not drawn)	aSyn yeast inh 13µM, TDP43 rescue 28µM
COc1ccc([C@H]2CC(=O)C=C(c3ccc4[nH]ccc4c3)C2)cc1OC	TDP43 rescue 22.4µM, FUS yeast rescue inconclusive
CC(=O)c1ccc(NC(=O)c2nc(-c3ccccc3)n(-c3ccc(Cl)cc3)n2)cc1	TDP43 rescue 7.9µM (no result: aSyn yeast inh)
COc1ccc(/C=C/C(=O)c2cc(F)ccc2OC(=O)c2ccccc2)cc1OC	TDP43 rescue 13µM
Cc1ccccc1NC(=O)CCCSc1nc2ccccc2s1	TDP43 rescue 13µM (no result: FUS yeast rescue)
CC(Oc1cc2oc(=O)cc(-c3ccccc3)c2cc1Cl)C(=O)NCC1CCC(C(=O)O)CC1 (stereo not drawn)	none
O=S1(=O)c2ccc(N3CCC[C@@H]3CO)cc2OCCCN1C1CC1	none (no result: Abeta rescue, aSyn yeast inh, TDP43 rescue)
C#CCOCCOCCOCCNc1nc(N2CCN(C(=O)CCCCCCCCCCNC(=O)[C@H]([C@@H](C)CC)n3cc(CCCCN=C(N)N)nn3)CC2)nc(N2CCN(C(=O)CCCCCCCCCCNC(=O)[C@H](CCCCN)n3cc(C)nn3)CC2)n1	FUS yeast rescue 11µM
O=C(c1ccc2ccccc2n1)N1CCN(S(=O)(=O)c2ccc(Cl)cc2)CC1	TDP43 rescue 25µM
CCOc1cccc(-c2nnc3sc(C4CCCCC4)nn23)c1	TDP43 rescue 18µM, FUS yeast rescue inconclusive
Cc1nc2scc(C)n2c(=O)c1S(=O)(=O)Nc1cccc(C(F)(F)F)c1	TDP43 rescue inconclusive (no result: aSyn yeast inh)
Cc1cc(NC(=O)c2ccoc2C)ccc1Br	TDP43 rescue 11µM
CCC(c1nnnn1-c1ccc2c(c1)OCCO2)N1CCN(c2ncccc2C(F)(F)F)CC1 (stereo not drawn)	aSyn yeast inh inconclusive, TDP43 rescue 12.6µM, FUS yeast rescue inconclusive
CC(NC(=O)OC(C)(C)C)C(=O)Oc1cc2oc(=O)cc(-c3ccccc3)c2cc1Cl (stereo not drawn)	TDP43 rescue 4.5µM (no result: FUS yeast rescue)
CC(C)(C)C(O)C(Cc1ccccc1Cl)n1cncn1 (stereo not drawn)	TDP43 rescue 35µM
O=C(CCS(=O)(=O)c1cc2c3c(c1)CCN3C(=O)CC2)NCc1ccc(F)cc1	none (no result: aSyn yeast inh)
COc1cc2nc(CCNCc3ccccc3)nc(NC3CCN(C)CC3)c2cc1OC	none (no result: Abeta rescue, TDP43 rescue, FUS yeast rescue)
O=C(Cc1ccccc1)c1c[nH]c(C(=O)C(Cl)(Cl)Cl)c1	TDP43 rescue 12.6µM
O=C(Nc1ccc(Cl)c([N+](=O)[O-])c1)c1ccncc1	none (no result: FUS yeast rescue)
CC(C)(C)NC(=S)Nc1ccc(Br)cc1	TDP43 rescue 16µM
CCOC(=O)C1CCCN(S(=O)(=O)c2cc(-c3cc(C)no3)ccc2C)C1 (stereo not drawn)	TDP43 rescue 35.5µM, FUS yeast rescue inconclusive (no result: aSyn yeast inh)
CCOC(=O)C1CCCN(C(=O)c2sc3nc(-c4ccc(OC)cc4)cn3c2C)C1 (stereo not drawn)	TDP43 rescue 11µM, FUS yeast rescue inconclusive (no result: aSyn yeast inh)
O=C(N/N=C/c1cccc(Oc2ccccc2)c1)c1ccncc1	TDP43 rescue 13µM
Cc1ccc2c(c1)-c1ccccc1S(=O)(=O)N2	aSyn yeast inh 13µM, TDP43 rescue inconclusive (no result: FUS yeast rescue)
CC(=O)Oc1ccc2c(c1)CCC1C2CCC2(C)C(OC(C)=O)CCC12 (stereo not drawn)	TDP43 rescue 31.6µM, FUS yeast rescue inconclusive
COc1cc2ccccc2cc1C(=O)N1CCN(c2nc3c(F)cc(F)cc3s2)CC1	TDP43 rescue 16µM, FUS yeast rescue inconclusive (no result: aSyn yeast inh)
CCOC(=O)c1c(S(=O)(=O)N2CCC(C(=O)Nc3ccc(OCC)cc3)CC2)c(C)n(C)c1C	none (no result: aSyn yeast inh)
Cc1ccc2nc(SCC(=O)Nc3ccc(Cl)cc3)nc(=O)n2c1	none
COc1cc(NC(=O)c2csc(-c3ccncc3)n2)cc(C(=O)Nc2cccc(C(F)(F)F)c2)c1	TDP43 rescue 20µM, FUS yeast rescue inconclusive
Cc1cc(SCC2=NNC(=O)C2)c(Cl)cc1Cl	TDP43 rescue inconclusive, FUS yeast rescue 35µM
COc1cccc(N(C)C(=O)[C@@H](C2CC2)[C@@H](O)c2ccc3ccccc3c2)c1	none (no result: Abeta rescue, aSyn yeast inh, TDP43 rescue)
Cc1nc2c(OCCC3CCCCC3)cccn2c1N(C)C(=O)CCC1CCCC1	TDP43 rescue 35.5µM
COC(=O)c1ccc(-n2c(C)cc(C(=O)CSc3cccc[n+]3[O-])c2C)cc1	aSyn yeast inh inconclusive, TDP43 rescue 14µM
COc1ccc(-c2csc(C(C)(NC(C)=O)c3ccc(OC)cc3)n2)cc1 (stereo not drawn)	TDP43 rescue inconclusive
Cc1ccc(CC(=O)NCC2CCCCC2)cc1	none
Cc1cccc(NC(=O)CSc2cn(CC(=O)N3CCC(C)CC3)c3ccccc23)c1C	none (no result: aSyn yeast inh)
CCN(CC)c1cc2c(cc1F)c(=O)c(S(=O)(=O)c1cc(C)ccc1C)cn2Cc1ccccc1	none (no result: aSyn yeast inh)
